Results from PubChem BioAssay AID1159580 (chemical genetic matrix, 2015).
The campaign covered roughly 5,500 compounds. About 2,000 (36%) were called active. Another 18% or so got no clear call; they are omitted. Cut-off read from the data, not from the text of the source: active = normalized growth mostly below about 0.91 (no sharp cut-off); inconclusive = no clear call, values can overlap the other calls; inactive = mostly above about 0.92. The list shows a part of the results.

Experiment: chemical genetic growth profiling, strain panel (AID 1159580);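 note: tested at 20 µM; growth read once vehicle control cultures reached saturation at 30 °C; 1 = growth at the plate median or of vehicle wells; lower values mean less growth of the strain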
Conditions: S. cerevisiae deletion strains, growth OD

Measured: normalized growth

CC[C@@H]1C=C/C=C/C[C@H](C)[C@@H](O)[C@](C)(O)C(=O)[C@H](C)[C@@H](O)[C@H](C)C(=O)[C@H](C)[C@@H](O)[C@H](C)/C=C/C(=O)O[C@H]2[C@@H](C)[C@@H](CC1)O[C@@]1(CC[C@@H](C)[C@@H](C[C@H](C)O)O1)[C@@H]2C
inactive: locus YAL021C, strain ccr4, stronger effect = lower value 0.977 | locus YAL026C, strain drs2, stronger effect = lower value 1.01 | locus YAL030W, strain snc1, stronger effect = lower value 1 | locus YBL061C, strain skt5, stronger effect = lower value 1 | locus YBR009C, strain hhf1, stronger effect = lower value 0.985 | locus YBR023C, strain chs3, stronger effect = lower value 1 | locus YBR171W, strain sec66, stronger effect = lower value 1.01 | locus YBR231C, strain swc5, stronger effect = lower value 1 | locus YBR279W, strain paf1, stronger effect = lower value 0.982 | locus YCL011C, strain gbp2, stronger effect = lower value 1.02 | locus YCL016C, strain dcc1, stronger effect = lower value 1.02 | locus YCL061C, strain MRC1, stronger effect = lower value 1.01 | locus YCL069W, strain vba3, stronger effect = lower value 1.01 | locus YCR088W, strain abp1, stronger effect = lower value 1.02 | locus YDL005C, strain med2, stronger effect = lower value 1 | locus YDL040C, strain nat1, stronger effect = lower value 1.01 | locus YDR001C, strain nth1, stronger effect = lower value 1.01 | locus YDR069C, strain doa4, stronger effect = lower value 0.997 | locus YDR137W, strain rgp1, stronger effect = lower value 0.899 | locus YDR159W, strain sac3, stronger effect = lower value 0.953 | locus YDR195W, strain ref2 0.999 | locus YDR297W, strain sur2, stronger effect = lower value 1.01 | locus YDR334W, strain swr1, stronger effect = lower value 1.02 | locus YDR335W, strain msn5, stronger effect = lower value 1.01 | locus YDR392W, strain spt3, stronger effect = lower value 0.958 | locus YEL003W, strain gim4, stronger effect = lower value 1.01 | locus YEL037C, strain rad23, stronger effect = lower value 1.02 | locus YEL061C, strain CIN8 (second series), stronger effect = lower value 1.01 | locus YER015W, strain faa2, stronger effect = lower value 0.997 | locus YER016W, strain bim1, stronger effect = lower value 1.01 | locus YER111C, strain swi4, stronger effect = lower value 1.01 | locus YER155C, strain BEM2 (second series), stronger effect = lower value 1.03 | locus YFR010W, strain ubp6, stronger effect = lower value 1 | locus YGL167C, strain pmr1, stronger effect = lower value 1.01 | locus YGL173C, strain kem1, stronger effect = lower value 0.996 | locus YGL227W, strain vid30, stronger effect = lower value 1.01 | locus YGL240W, strain doc1, stronger effect = lower value 1.01 | locus YGL253W, strain hxk2, stronger effect = lower value 0.927 | locus YHR013C, strain ard1, stronger effect = lower value 0.967 | locus YHR027C, strain rpn1, stronger effect = lower value 1 | locus YHR142W, strain chs7, stronger effect = lower value 1.03 | locus YJL092W, strain hpr5, stronger effect = lower value 1.01 | locus YJL095W, strain BCK1 (second series), stronger effect = lower value 1.02 | locus YJL115W, strain asf1, stronger effect = lower value 1.01 | locus YJL129C, strain trk1, stronger effect = lower value 0.967 | locus YJL154C, strain vps35, stronger effect = lower value 1.01 | locus YJL164C, strain tpk1, stronger effect = lower value 0.987 | locus YJL166W, strain qcr8, stronger effect = lower value 1.01 | locus YJL187C, strain SWE1, stronger effect = lower value 1.01 | locus YKL160W, strain elf1, stronger effect = lower value 0.997 | locus YKR026C, strain gcn3, stronger effect = lower value 0.99 | locus YKR091W, strain srl3, stronger effect = lower value 1.01 | locus YLL001W, strain dnm1, stronger effect = lower value 0.984 | locus YLL026W, stronger effect = lower value 1.01 | locus YLL041C, strain sdh2, stronger effect = lower value 1.01 | locus YLR027C, strain aat2, stronger effect = lower value 0.995 | locus YLR221C, strain rsa3, stronger effect = lower value 1.02 | locus YLR258W, strain gsy2, stronger effect = lower value 0.997 | locus YLR320W, strain mms22, stronger effect = lower value 0.984 | locus YLR342W, strain FKS1, stronger effect = lower value 1 | locus YLR357W, strain rsc2, stronger effect = lower value 1.03 | locus YLR370C, strain arc18, stronger effect = lower value 0.994 | locus YLR384C, strain iki3, stronger effect = lower value 0.999 | locus YML120C, strain ndi1, stronger effect = lower value 0.995 | locus YMR058W, strain fet3, stronger effect = lower value 1.02 | locus YMR125W, strain sto1, stronger effect = lower value 1.04 | locus YMR129W, stronger effect = lower value 0.999 | locus YMR231W, strain pep5, stronger effect = lower value 1 | locus YNL071W, strain lat1, stronger effect = lower value 1.01 | locus YNL209W, strain ssb2, stronger effect = lower value 0.997 | locus YNL248C, strain rpa49, stronger effect = lower value 1.01 | locus YNL322C, strain KRE1 (second series), stronger effect = lower value 1.02 | locus YNR049C, strain mso1, stronger effect = lower value 1.02 | locus YOR001W, strain rrp6, stronger effect = lower value 0.999 | locus YOR070C, strain gyp1, stronger effect = lower value 1 | locus YOR080W, strain dia2, stronger effect = lower value 1.01 | locus YOR083W, strain WHI5, stronger effect = lower value 1 | locus YOR106W, strain vam3, stronger effect = lower value 0.99 | locus YOR265W, strain rbl2, stronger effect = lower value 1 | locus YOR270C, strain vph1, stronger effect = lower value 0.914 | locus YOR290C, strain snf2, stronger effect = lower value 0.966 | locus YPL051W, strain arl3, stronger effect = lower value 1.01 | locus YPL078C, strain atp4, stronger effect = lower value 1.02 | locus YPL240C, strain hsp82, stronger effect = lower value 0.989
active: locus YLR262C, strain YPT6 (second series), stronger effect = lower value 0.852 | locus YMR205C, strain PFK2, stronger effect = lower value 0.815 | locus YPL106C, strain sse1, stronger effect = lower value 0.807
